# An excerpt weighted towards active compounds, which were near 20% of everything screened.
# CHX counter-1: counter-screen hit for Shiga toxin inhibitors, cycloheximide | cell reporter, cycloheximide protein synthesis inhibition counterscreen | max response, % | 12% of 300,000 active | AID 2314; in the data active = max response mostly above about 13%, no sharp cut-off; inactive = mostly below about 14%; note: read at 38.3 µM for the half of the compounds with a filed dose; 0% is about no effect
# Pf growth 96h: inhibits malaria parasite growth, 96 h; P. falciparum luciferase reporter growth, 96 h; Potency, µM (top dose mostly 28.7 µM), inactives show at the top dose activity change, negative = inhibition, usual class: inhibitors; 6.9% of 320,000 active; note: potency is the fitted concentration of half-maximal effect; % is set by controls: 0 for no effect and ±100 for the full control effect
#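 P. falciparum expressing integrated firefly luciferase grown in erythrocytes (2% hematocrit, 0.05% parasitemia final) with compounds for 96 hours at 37 C, 5% CO2. Growth inhibition read as loss of luminescence after adding luciferase detection reagent.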
# Shiga inhibitor: inhibitors of Shiga toxin in Vero cells | inhibition, % at 38.7 µM | AID 2315 | Vero cells, Shiga toxin protein synthesis inhibition reporter | 9.2% of 290,000 active; in the data active = inhibition mostly above about 28%, no sharp cut-off; inactive = mostly below about 43%; note: 0% is about no effect
# Pf growth 48h: inhibits P. falciparum growth in the first generation, 48 h; P. falciparum luciferase growth in erythrocytes, 48 h; Potency, µM (series often up to 28.7 µM), for inactives: at the highest dose activity change, negative = inhibition, usual class: inhibitors; 5.9% of 310,000 active; note: potency is the fitted concentration of half-maximal effect; % is set by controls: 0 for no effect and ±100 for the full control effect
#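 Luciferase-expressing parasites in RBCs, 2% Hct / 0.1% parasitemia final; RPMI 1640 + 0.5% Albumax; 37 C, 5% CO2, one generation; luminescence read-out, lower signal = inhibition.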
# HCMV antiviral: inhibitors of human cytomegalovirus; HFF cells, HCMV-luciferase reporter, 72 h; hits give low values; activity change, negative = inhibition, % at 57.5 µM; 4.5% of 410,000 active; in the data active = activity change below about -60%; inconclusive = no clear call, values can overlap the other calls; inactive = above about -39%; note: % is set by controls: 0 for no effect and ±100 for the full control effect
#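 Cell-based, HFFs, 1000 cells/well, 16 h 37C; cpds in DMSO + HCMV-luc, MOI 1 PFU/cell; 72 h 37C; OneGlo luminescence after 5 min RT; norm. to buffer vs Salinomycin 10uM.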
# CHX counter-2: affects protein synthesis reporter in cycloheximide counter-screen; Potency, µM (series often up to 38.3 µM), for the others: top-dose activity (activation), usual class: activators; shares compounds with Shiga inhibitor; Cycloheximide counterscreen, protein synthesis reporter, Shiga toxin assay; 3% of 510 active; calls by dose curve; note: potency is the fitted concentration of half-maximal effect; 0% is about no effect
# * marks the source's active call; other numbers are inactive results; ? = inconclusive; nt = not tested or not shown; + = active, no number; ! = not active in a repeat. Unless noted, calls come from the whole dose curve; as a rule, active = well fitted inhibition curve with a large enough effect; inconclusive = small, poorly fitted or top-dose-only effect, or another doubt; inactive = no such curve, though single readings can be large or run the other way.
SMILES,CHX counter-1,Pf growth 96h,Shiga inhibitor,Pf growth 48h,HCMV antiviral,CHX counter-2
COCCCNC(=O)C1CC(=O)OC1c1ccc(OC)c(OC)c1 (stereo not drawn),1,1%,-10,nt,-13,nt
O=C(CCN1C(=O)c2cccc3cccc(c23)C1=O)NC1CCS(=O)(=O)C1 (stereo not drawn),9,64%,75*,51%,9,0%
CC(=O)Nc1ccc(C2(O)COc3ccccc3O2)cc1 (stereo not drawn),14,?,132*,13%,21,5%
Cc1cc2nc(CCN3CCOCC3)n(S(=O)(=O)c3ccc(C(C)(C)C)cc3)c2cc1C,12,21%,38*,?,-10,?
Cc1cc(C(=O)CS(=O)(=O)c2ccc(F)cc2)cc(C)c1O,10,59%,34*,66%,3,?
COc1ccccc1OCC(=O)OCC(=O)Nc1ncc(Cl)cc1Cl,-2,53%,-21,7%,-3,nt
O=C(NCC(=O)N1CCCCCCC1)c1ccc(Br)o1,nt,11%,nt,3%,-4,nt
Nc1nc(-c2nn(Cc3ccccc3F)c3ncccc23)ncc1C1CC1,2,nt,28*,nt,nt,3%
CCCCNc1nc(Oc2ccc(=O)n(-c3ccccc3)n2)nc(N(CC)CC)n1,nt,nt,nt,nt,-31,nt
CC(=O)c1cccc(NC(=O)/C(=C/c2ccco2)NC(=O)c2ccco2)c1,2,2%,27*,2%,100,6%
C=CCNC(=O)C1CCC(=O)N1S(=O)(=O)c1ccc(C)cc1 (stereo not drawn),-1,?,-10,5%,21,nt
CCOC(=O)c1c(C2COc3ccccc3O2)csc1NC(=O)c1ccco1 (stereo not drawn),-1,nt,26*,?,0,-4%
CCn1c(O)c(C2=NCCCC2)c2ccccc21,-1,0%,125*,0%,6,2%
COc1cc(/C=C2/C(=O)c3cccc([N+](=O)[O-])c3C2=O)c(Br)cc1O,4,-61%,61*,3%,16,?
O=S(=O)(c1ccsc1)N1CC=C(c2ccccc2)CC1,2,-13%,35*,-19%,14,?
Cn1cc(Br)c(C(=O)N2CCc3ccccc32)n1,9,18%,+,25%,5,6%
O=C(Nc1ccc2nc(SCc3ccccc3)sc2c1)c1ccccc1F,nt,nt,nt,nt,-12,nt
Cc1nn(CCCC(=O)Nc2cc(Oc3ccccc3)cc([N+](=O)[O-])c2)c(C)c1[N+](=O)[O-],-1,53%,-9,-13%,3,nt
Cc1c(NC(=O)c2ccc3c(c2)OCO3)cccc1-c1nc2ccccc2o1,8,-29%,39*,8%,-33,4%
CNC(=O)c1cccn(Cc2ccc(C(F)(F)F)cc2)c1=O,6,11%,26*,0%,281,-3%
Cc1nnc(NC(=O)C2COc3ccccc3O2)s1 (stereo not drawn),15,nt,99*,185%,71,?
Cc1ccc(Cn2ncc3c(N4CCN(c5ccc(C)cc5)CC4)ncnc32)cc1,-5,51%,15,?,?,nt
CC1CN=C(N(C(=O)Nc2ccccc2)C(C)C)S1 (stereo not drawn),8,?,-4,-18%,25,nt
COc1cccc(/C=C/C(=O)c2cccc([N+](=O)[O-])c2)c1OC,11,8%,60*,-1%,-33,-2%
CCOc1ccc2nc(NC(=O)CN3CCN(c4ccccn4)CC3)sc2c1,14,?,56*,?,11,4%
SMILES,CHX counter-1,Pf growth 96h,Shiga inhibitor,Pf growth 48h,HCMV antiviral,CHX counter-2
c1cc2c(cc1Cn1cnnn1)OCO2,9,47%,158*,3%,11,-2%
COc1ccc(OC)c(NC(=O)CSC2=Nc3ccccc3C3=NC(CCC(=O)NCc4ccco4)C(=O)N23)c1 (stereo not drawn),nt,nt,nt,nt,4,nt
COC(=O)c1cc(S(=O)(=O)NCc2ccc(F)cc2)cn1C,-1,-14%,9,12%,17,nt
Cc1ccc2c(c1C)NC(C(=O)O)C1CC=CC21 (stereo not drawn),5,nt,110*!,?,nt,-2%
COc1ccc2nc3cc(Cl)ccc3c(NCCCN3CCN(CCCNc4c5ccc(Cl)cc5nc5ccc(OC)cc45)CC3)c2c1,10,nt,34*,nt,nt,0%
Cc1ccnn1CCC(=O)O,-2,78%,-1,32%,-13,nt
CC(=O)Nc1ccc(Oc2ccc(-c3noc(C)n3)cc2)cc1,12,-1%,82*,?,16,0%
Cc1ccc(C(=O)CSc2nnnn2C(C)C)c(C)c1,1,52%,33*,-8%,?,0.32µM*
CC(=O)N[C@@H](Cc1c[nH]c2ccccc12)C(=O)OCC(=O)Nc1ccc(Cl)c(S(=O)(=O)N(C)C)c1,9,?,43*,-13%,40,4%
O=C(Cc1ccc(Cl)cc1)Nc1ccc(NC(=O)c2ccccc2)cc1,4,5%,14,5%,-24,nt
O=C(NC1CCCCC1)c1cccc(S(=O)(=O)N2CCCCC2)c1,-2,4.1µM*,71*,9%,?,-4%
CCC(=O)N1CCN(c2ccc(NC(=O)c3ccc(Br)o3)cc2)CC1,3,0%,22*,23%,5,7%
CSc1ccc(/C=C(\C#N)C(=O)NC2CCCCC2C)cc1 (stereo not drawn),8,?,27*,?,?,3%
CC(C)Cc1nc2oc3c(NCC4CCCO4)ncnc3c2c2c1CCC2 (stereo not drawn),-4,4.7µM*,58*,?,-13,-4%
COc1ccc(OC)c(S(=O)(=O)Nc2ccc(O)c(Sc3ncn[nH]3)c2)c1,6,18%,6,-3%,45,nt
O=C(CN1CCN(c2ncc(C(F)(F)F)cc2Cl)CC1)NC(=O)NCc1ccccc1,2,-8%,68*,1%,-13,0%
C#CCOCCOCCOCCNc1nc(N2CCN(C(=O)[C@H](C(C)C)n3cc(CCO)nn3)CC2)nc(N2CCN(C(=O)[C@H](C)n3cc(CCCN=C(N)N)nn3)CC2)n1,nt,nt,nt,nt,14,nt
CCOC(=O)C1=C(O)/C(=C\c2ccc(CNC(=O)C(=O)Nc3ccccc3)o2)N=C1C,4,nt,42*,-2%,-74*,1%
O=C(COC(=O)c1cc(F)cc(F)c1)Nc1cccnc1Cl,6,57%,-6,20%,-11,nt
COc1cccc(N(CC(=O)NC2CCCC2)C(=O)CCC(=O)Nc2nccs2)c1,-2,-4%,-12,2%,25,nt
CC1Cc2ccccc2N1C(=O)CSc1nnc2c(n1)[nH]c1ccccc12 (stereo not drawn),-2,?,-16,?,-5,nt
CC1CCN(C(=O)Cn2c(=O)n(CCCCCC(=O)NCc3ccccc3Cl)c(=O)c3sccc32)CC1,nt,nt,nt,nt,-37,nt
O=C(O)c1cc(S(=O)(=O)N(Cc2ccccc2)c2ccc(Cl)cc2)ccc1Cl,4,-8%,-4,-11%,-27,nt
CCCCCCCCCCNC(=O)C(=O)Nc1ccccn1,-5,nt,-22,19%,nt,nt

# From PubChem BioAssay
